Drawing on PubChem BioAssay AID2073 (Sanford-Burnham Center for Chemical Genomics, 2009), this text covers inhibition for 55 compounds.

About 570 (0.2%) of roughly 290,000 compounds were called active. About 1% were inconclusive and are not listed. No stated cut-off is given here; in the data, active means inhibition mostly above about 51% (no sharp cut-off); inconclusive means no clear call, values can overlap the other calls; inactive means mostly below about 53%. What follows is part of a selection rich in actives, with near analogues and random picks from the rest.

This assay deals with Voltage-dependent N-type calcium channel subunit alpha-1B (Homo sapiens) (UniProt Q00975). Briefly: inhibitors of Mint1-CaV2.2 protein interaction, biochemical, HTRF (AID 2073). The conditions noted are these: at 20 µM, stronger effect = higher value. A general note: In TR-FRET formats the signal depends on donor and acceptor labels being close together.
Sequence of Voltage-dependent N-type calcium channel subunit alpha-1B (Homo sapiens) (Q00975 whole entry, looked up): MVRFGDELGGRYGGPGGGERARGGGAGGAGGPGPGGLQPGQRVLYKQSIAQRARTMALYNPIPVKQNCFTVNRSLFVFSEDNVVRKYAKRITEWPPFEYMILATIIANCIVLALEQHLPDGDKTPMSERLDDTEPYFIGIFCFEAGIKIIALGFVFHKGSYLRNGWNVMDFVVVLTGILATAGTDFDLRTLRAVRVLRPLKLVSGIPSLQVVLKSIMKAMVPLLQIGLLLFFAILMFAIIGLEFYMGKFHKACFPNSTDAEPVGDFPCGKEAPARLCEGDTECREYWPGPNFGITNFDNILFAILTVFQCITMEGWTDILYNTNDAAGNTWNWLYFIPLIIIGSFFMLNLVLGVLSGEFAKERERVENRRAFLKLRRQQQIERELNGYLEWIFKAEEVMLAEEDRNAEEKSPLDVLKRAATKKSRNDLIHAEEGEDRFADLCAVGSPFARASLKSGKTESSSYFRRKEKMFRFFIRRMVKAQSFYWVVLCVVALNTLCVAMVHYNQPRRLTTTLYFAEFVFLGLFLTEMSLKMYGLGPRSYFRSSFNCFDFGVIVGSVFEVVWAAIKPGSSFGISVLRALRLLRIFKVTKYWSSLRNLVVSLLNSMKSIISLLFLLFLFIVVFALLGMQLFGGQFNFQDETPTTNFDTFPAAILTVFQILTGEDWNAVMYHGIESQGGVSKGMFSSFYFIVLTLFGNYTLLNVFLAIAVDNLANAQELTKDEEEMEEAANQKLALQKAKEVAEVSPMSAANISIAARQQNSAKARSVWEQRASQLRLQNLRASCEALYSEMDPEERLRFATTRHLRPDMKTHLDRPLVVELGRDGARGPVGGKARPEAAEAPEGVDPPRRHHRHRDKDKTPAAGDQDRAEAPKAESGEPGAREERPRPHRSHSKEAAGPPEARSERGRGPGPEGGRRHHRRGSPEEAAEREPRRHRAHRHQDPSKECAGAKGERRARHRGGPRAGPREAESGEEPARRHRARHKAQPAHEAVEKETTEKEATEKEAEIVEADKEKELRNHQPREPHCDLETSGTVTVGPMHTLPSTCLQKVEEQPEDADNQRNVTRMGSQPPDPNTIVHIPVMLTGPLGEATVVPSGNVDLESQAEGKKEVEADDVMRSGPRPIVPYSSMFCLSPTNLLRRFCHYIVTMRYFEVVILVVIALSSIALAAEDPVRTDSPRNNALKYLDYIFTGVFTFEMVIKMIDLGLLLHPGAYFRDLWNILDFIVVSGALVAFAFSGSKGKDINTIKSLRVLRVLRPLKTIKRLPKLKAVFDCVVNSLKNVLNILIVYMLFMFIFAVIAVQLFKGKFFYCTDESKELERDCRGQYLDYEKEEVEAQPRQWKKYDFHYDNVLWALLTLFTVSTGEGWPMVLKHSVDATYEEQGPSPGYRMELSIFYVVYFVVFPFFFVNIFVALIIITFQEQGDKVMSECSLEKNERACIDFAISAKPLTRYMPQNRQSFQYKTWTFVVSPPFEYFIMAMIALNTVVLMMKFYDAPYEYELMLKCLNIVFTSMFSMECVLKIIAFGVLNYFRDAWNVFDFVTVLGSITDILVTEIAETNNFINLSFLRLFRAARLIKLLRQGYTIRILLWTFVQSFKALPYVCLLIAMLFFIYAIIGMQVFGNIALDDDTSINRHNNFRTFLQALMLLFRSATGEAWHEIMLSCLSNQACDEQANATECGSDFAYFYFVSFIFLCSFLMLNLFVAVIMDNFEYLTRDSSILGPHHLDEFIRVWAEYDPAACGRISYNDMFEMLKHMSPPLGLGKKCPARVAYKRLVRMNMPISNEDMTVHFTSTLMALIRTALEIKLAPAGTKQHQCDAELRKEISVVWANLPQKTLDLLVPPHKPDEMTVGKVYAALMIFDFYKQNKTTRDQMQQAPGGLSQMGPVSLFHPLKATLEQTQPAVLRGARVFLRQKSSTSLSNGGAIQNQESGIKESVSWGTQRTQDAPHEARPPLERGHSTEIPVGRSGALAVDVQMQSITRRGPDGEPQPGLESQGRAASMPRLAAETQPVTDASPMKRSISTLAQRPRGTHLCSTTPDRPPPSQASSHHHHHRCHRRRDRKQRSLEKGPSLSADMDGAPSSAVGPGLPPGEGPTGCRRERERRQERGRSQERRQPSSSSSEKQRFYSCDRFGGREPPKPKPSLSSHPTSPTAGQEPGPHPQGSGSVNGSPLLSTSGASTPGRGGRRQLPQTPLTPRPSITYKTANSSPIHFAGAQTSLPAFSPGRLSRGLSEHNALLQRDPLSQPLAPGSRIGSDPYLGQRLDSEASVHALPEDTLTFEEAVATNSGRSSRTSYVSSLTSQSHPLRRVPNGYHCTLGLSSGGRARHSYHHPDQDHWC

Take `Cc1ccc(CSc2nnc(SCC(=O)N/N=C/C=C/c3ccco3)s2)cc1`: the inhibition – broadly, the relative decrease from the control value, in per cent – is 35.3% (inactive).
On the same count and under the same terms, the figure for `Brc1ccc(C2=Nc3cccc4cccc(c34)N2)o1` is -20.5% (inactive); for `Cc1cc2nc3c(=O)n(Cc4ccccc4)c(=O)[nH]c3nc2cc1N` it is 55.1% (active).
On the same count and under the same terms, then `CC(=O)c1ccc2noc(-c3cccc(F)c3)c2c1`, with -6.7% (inactive).
As to `COc1cccc(CNC(=O)CSc2nnc3c(n2)[nH]c2ccc(OC)cc23)c1`, the inhibition was 5.3% (inactive).
Regarding `COc1ccccc1C(=O)OCC(=O)NC1CCCC1`, the inhibition is 16.7% (inactive).
On the same count and under the same terms, the figure for `COC(=O)c1ccccc1NC(=O)COc1ccc(S(=O)(=O)N2CCCC2)cc1C` is 6.4% (inactive); for `NS(=O)(=O)c1ccc(N=Nc2c(O)ccc3ccccc23)cc1` it is 64.4% (active).
Still for that read-out and setting: the figure for `Cc1cc(C)c(NC(=O)CN2CCN(c3ccccn3)CC2)c(C)c1` is -1.2% (inactive).
As for `Cc1ccc2c(Cl)cc(Cl)c(OCC(=O)NCc3ccco3)c2n1`, the inhibition is 56.6% (active).
On the same count and under the same terms, the figure for `Cc1onc(-c2ccccc2)c1C(=O)OCC(=O)NCc1ccc(F)cc1` is -0.7% (inactive).
Turning to `COc1ccc(/C=N/NC(=O)c2ccc(CN3C(=O)c4cccc5cccc3c45)cc2)cc1O`, the inhibition was 71.7% (inactive). Where the note is “measured here: average of repeat tests”, the inhibition came to 39.7%.
Consider `O=C(/C=C/c1ccco1)NCC1COc2ccccc2O1` (stereo unspecified), for which the inhibition is 11% (inactive).
For `COc1ccc(C2=CC(c3c(C)nn(-c4ccccc4)c3Cl)n3nnnc3N2)cc1OC` (stereo unspecified), the inhibition was 24.3% (inactive).
Consider `O=c1cnnc(Nc2cccc(C(F)(F)F)c2)[nH]1`, for which the inhibition is 2.4% (inactive).
For `COc1ccccc1NC(=O)Cc1cccs1`, the inhibition was -5.5% (inactive).
Still for that read-out and setting: the figure for `COc1ccccc1N1CCN(C(=O)C2CCN(C(=O)c3cccc(Cl)c3)CC2)CC1` is 6.4% (inactive); for `Cc1ccc(N2CCN(/N=C/C=C/c3ccccc3)CC2)cc1` it is 2.8% (inactive).
For the compound `COC(=O)C1=C(N)Oc2c(oc(CO)cc2=O)C1c1ccccc1F` (stereo unspecified), the inhibition is 0.2% (inactive).
Turning to `O=C(COC(=O)c1ccc(O)cc1)Nc1cccc(S(=O)(=O)NC2=NCCCCC2)c1`, the inhibition is -9.8% (inactive).
Same read-out and setting: the figure for `CC(=O)c1sc2nc(CSc3nncn3C)[nH]c(=O)c2c1C` is 22.1% (inactive); for `COc1ccccc1S(=O)(=O)Cc1ccc(C(=O)N2CCCC2)o1` it is 0.3% (inactive); for `CCOc1cc(C(=O)O)cc(Cl)c1OC` it is 0.7% (inactive).
Same read-out and setting: then `O=C(N/N=C/c1ccc([N+](=O)[O-])o1)c1cc(-c2ccc(-c3ccccc3)cc2)nc2ccccc12`, with 59.1% (active).
On the same count and under the same terms, the figure for `NCCOc1ccc(C2CCCCC2)cc1` is -11.4% (inactive); for `O=C(OCc1nnc(-c2ccc(Cl)cc2)o1)c1ccncc1` it is 7.7% (inactive); for `O=C(COc1ccc(Br)cc1Cl)c1ccc[nH]1` it is 24.7% (inactive).
Consider `O=C(Nc1ccc(S(=O)(=O)N2CCOCC2)cc1)c1ccc(S(=O)(=O)N2CCOCC2)cc1`, for which the inhibition is 7.3% (inactive).
Same read-out and setting: then `O=C(Nc1ccc2oc(-c3ccccc3Cl)nc2c1)c1ncn[nH]1`, with 28.3% (inactive).
Turning to `CC(=O)Nc1ccc(NC(=O)COC(=O)c2cnccn2)cc1`, the inhibition is 15.7% (inactive).
Take `CCCn1c(O)c(C=Nc2ccccc2)sc1=S`: the inhibition was 35.6% (inactive).
On the same count and under the same terms, the figure for `Cc1ncc(CO)c(/C=N/NC(=S)Nc2ccc(C(C)C)cc2)c1O` is 16.5% (inactive); for `O=C1C(Cl)=C(NC(=O)c2ccccc2)C(=O)C(Cl)=C1NC(=O)c1ccccc1` it is 81.8% (active).
The same measure, in the same setting: then `Cn1c(=O)c(C(=O)COC(=O)c2cc(-c3ccccc3)nc3ccccc23)c(N)n(Cc2ccccc2)c1=O`, with 26.2% (inactive); and `O=C(Cc1n[nH]c(=O)c2ccccc12)NC(c1ccccc1)c1ccccc1`, with 1.8% (inactive); and `O=S(=O)(NCc1ccccc1)NCc1ccccc1`, with 0.7% (inactive).
On the same count and under the same terms, the figure for `O=C(COc1ccccc1Cl)c1ccc[nH]1` is 53.6% (active).
In the case of `Fc1ccc(C2=Nc3cccc4cccc(c34)N2)cc1`, the inhibition is -8.3% (inactive).
The same measure, in the same setting: the figure for `O=C(CSc1cccc2cccnc12)Nc1ccccc1F` is 12.1% (inactive); for `COc1ccccc1-c1cc(C(=O)Nc2cc(C)n(Cc3ccc(Cl)cc3)n2)no1` it is 7.9% (inactive); for `Cn1nc(-c2ccccc2)cc1NC(=O)Nc1ccc(F)cc1` it is -0.7% (inactive).
Same read-out and setting: the figure for `OC[C@@H]1CCCN1Cc1cn(-c2ccccc2)nc1-c1ccc2c(c1)OCO2` is 8.1% (inactive).
Still for that read-out and setting: the figure for `Cc1ccc(C)c(SCC(=O)NC(=O)Nc2ccc3c(c2)OCCO3)c1` is 1.2% (inactive); for `O=c1c2c(nc3nc(NCc4cccc5ccccc45)[nH]n13)CCC2` it is 4.9% (inactive); for `COC(c1ccccc1)c1nnc(CCC(=O)NCc2cccc(-n3cccn3)c2)o1` (stereo unspecified) it is 10.4% (inactive).
With `CCn1c(=O)cc(OCC(=O)Nc2ccc3c(c2)OCCO3)c2ccccc21`, the inhibition is 21.8% (inactive).
On the same count and under the same terms, then `Oc1ccc(N=C/C=C/c2ccc(Br)cc2)cc1-c1nc2ccccc2s1`, with 62.9% (active); and `Cc1cc(C)c2c(c1)NC(c1cc3c(cc1Br)OCO3)C1CC=CC21` (stereo unspecified), with 12.6% (inactive); and `CCc1ccc(NC(=O)Cn2nnc(C(=O)NCc3cccs3)c2N)cc1`, with 26.5% (inactive).
Take `COc1ccc(-c2nnc(SCC(=O)NCc3cccs3)n2C(C)C)cc1`: the inhibition is -14.7% (inactive).
Still for that read-out and setting: then `CCOc1ccc2nc(Nc3nc4ccc(NC(C)=O)cc4s3)sc2c1`, with 55% (active).
On the same count and under the same terms, the figure for `Cc1nc2ccc(NC(=O)N(C(C)C)C(C)C)cc2s1` is 10.4% (inactive).
As to `Cc1ccc(N2CCN(C(=S)Nc3ccccc3C)CC2)cc1`, the inhibition is -9.9% (inactive).
On to `CN(C)c1ccc(O)c2c1CC1CC3[C@@H](N(C)C)C(=O)C(C(N)=O)=C(O)[C@]3(O)C(=O)C1=C2O` (stereo partly specified), for which the inhibition is 22.3% (inactive).
The same measure, in the same setting: the figure for `COc1ccc(CNC(=O)COc2cc(=O)n(C)c3ccccc23)cc1` is 13.2% (inactive).
